Source: the supplement of paper PMC10849652
Targets with a hit are over-represented here; the source holds about 8,800 in all. About 0.5% of all pairs of compound and target were hits. Unmarked numbers belong to inactive results.

Legend:
Experiment in all cases: log2 fold change, soluble protein after heating vs DMSO (PISA); higher = thermal stabilisation; K562 lysate, 10 uM; active = over 0.2 and 3.5 SD of the protein, either way, in both replicates (recomputed)
[1] = compound: CS(=O)(=O)CCNCc1ccc(-c2ccc3ncnc(Nc4ccc(OCc5cccc(F)c5)c(Cl)c4)c3c2)o1 [lapatinib]
Procedure, shortened: (§1)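 Log-two fold change in thermal stability relative to solvent controls is reported from duplicates. For each sample, crude K562 extract from dounce-homogenised pellets in PBS pH 7.4 with 1 mM MgCl2, at 1 mg/mL protein, was treated with 10 μM compound for 30 min. Aliquots heated for 3 min across 48°C-58°C were pooled, brought to 0.5% NP-40 at 4°C and cleared at 21,000xg for 90 min. The supernatant was quantified by TMTpro 16plex LC-MS/MS with channel sums equalised.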

[2] = compound: CS(=O)(=O)N1CCN(Cc2cc3nc(-c4cccc5[nH]ncc45)nc(N4CCOCC4)c3s2)CC1 [pictilisib]
Procedure, shortened: as §1

[3] = compound: C[C@@H](Oc1cc(-c2cnn(C3CCNCC3)c2)cnc1N)c1c(Cl)ccc(F)c1Cl [crizotinib]
Procedure, shortened: as §1

[4] = compound: C[C@H](C1=CC=C(C=C1)C(=O)NC2=C3C=CNC3=NC=C2)N
Procedure, shortened: as §1

[5] = compound: C[C@H](Nc1ncnc2nc[nH]c12)c1cc2cccc(Cl)c2c(=O)n1-c1ccccc1 [duvelisib]
Procedure, shortened: as §1

[6] = compound: Cc1cc(Nc2cc(CN3CCOCC3)c3nc(C)c(Cc4ccc(Cl)cc4F)n3n2)n[nH]1 [gandotinib]
Procedure, shortened: as §1

[7] = compound: Cc1cc(Nc2cc(N3CCN(C)CC3)nc(Sc3ccc(NC(=O)C4CC4)cc3)n2)n[nH]1 [tozasertib]
Procedure, shortened: as §1

[8] = compound: Cc1ccc(-n2nc(C(C)(C)C)cc2NC(=O)Nc2ccc(OCCN3CCOCC3)c3ccccc23)cc1 [doramapimod]
Procedure, shortened: as §1

[9] = compound: Cc1ccc(NC(=O)c2ccc(CN3CC[C@H](N(C)C)C3)c(C(F)(F)F)c2)cc1Nc1nccc(-c2cncnc2)n1 [bafetinib]
Procedure, shortened: as §1

[10] = compound: Cc1cccc(CC(=O)N2CCc3c2ccc(-c2cn(C)c4ncnc(N)c24)c3F)n1
Procedure, shortened: as §1

[11] = compound: Cc1cn(-c2cc(NC(=O)c3ccc(C)c(Nc4nccc(-c5cccnc5)n4)c3)cc(C(F)(F)F)c2)cn1 [nilotinib]
Procedure, shortened: as §1

[12] = compound: Cc1nc(Nc2n[nH]c3c2CN(C(=O)N[C@H](CN(C)C)c2ccccc2)C3(C)C)c2sccc2n1
Procedure, shortened: as §1

[13] = compound: Cc1nc(Nc2ncc(C(=O)Nc3c(C)cccc3Cl)s2)cc(N2CCN(CCO)CC2)n1 [dasatinib]
Procedure, shortened: as §1

[14] = compound: Cc1ncc(-c2ccnc(Nc3ccc(S(C)(=O)=O)cc3)n2)n1C(C)C
Procedure, shortened: as §1

[15] = compound: Cn1cc(-c2ccc3c(c2)CCN3C(=O)Cc2cccc(C(F)(F)F)c2)c2c(N)ncnc21
Procedure, shortened: as §1

[16] = compound: Cn1cc(CNCC2CCN(c3ncc(C(=O)NO)cn3)CC2)c2ccccc21 [quisinostat]
Procedure, shortened: as §1

[17] = compound: Cn1cncc1[C@@](N)(c1ccc(Cl)cc1)c1ccc2c(c1)c(-c1cccc(Cl)c1)cc(=O)n2C [tipifarnib]
Procedure, shortened: as §1

[18] = compound: NC(=O)Nc1cc(-c2cccc(F)c2)sc1C(=O)N[C@H]1CCCNC1
Procedure, shortened: as §1

[19] = compound: NC(=O)c1cnc(N[C@@H]2CCCC[C@@H]2N)nc1Nc1cccc(-n2nccn2)c1
Procedure, shortened: as §1

[20] = compound: NC1(c2ccc(-c3nc4ccn5c(=O)[nH]nc5c4cc3-c3ccccc3)cc2)CCC1
Procedure, shortened: as §1

Chain of UniProt O75152 (O75152 whole entry, looked up): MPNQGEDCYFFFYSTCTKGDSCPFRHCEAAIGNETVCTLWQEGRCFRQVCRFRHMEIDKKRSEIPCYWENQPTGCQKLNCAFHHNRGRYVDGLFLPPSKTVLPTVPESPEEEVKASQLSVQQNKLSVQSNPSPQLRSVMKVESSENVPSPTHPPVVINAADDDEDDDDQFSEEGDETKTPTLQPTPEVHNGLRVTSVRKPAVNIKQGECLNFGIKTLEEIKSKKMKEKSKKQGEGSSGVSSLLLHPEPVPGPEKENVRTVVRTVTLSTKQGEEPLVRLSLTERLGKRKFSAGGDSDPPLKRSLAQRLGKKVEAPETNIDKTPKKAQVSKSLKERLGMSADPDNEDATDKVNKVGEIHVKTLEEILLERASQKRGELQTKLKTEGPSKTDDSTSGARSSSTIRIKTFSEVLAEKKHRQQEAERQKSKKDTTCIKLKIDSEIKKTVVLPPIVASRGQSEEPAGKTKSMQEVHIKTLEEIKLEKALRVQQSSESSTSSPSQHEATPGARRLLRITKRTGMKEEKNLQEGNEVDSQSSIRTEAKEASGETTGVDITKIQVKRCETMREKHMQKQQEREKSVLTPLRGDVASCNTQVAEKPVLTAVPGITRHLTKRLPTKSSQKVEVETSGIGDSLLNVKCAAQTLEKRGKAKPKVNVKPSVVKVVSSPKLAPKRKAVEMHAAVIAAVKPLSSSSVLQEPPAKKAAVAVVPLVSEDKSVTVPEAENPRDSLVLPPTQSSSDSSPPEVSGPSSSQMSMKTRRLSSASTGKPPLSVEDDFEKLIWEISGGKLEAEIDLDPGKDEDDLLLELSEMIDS
Chain of UniProt Q8IUH5 (Q8IUH5 whole entry, looked up): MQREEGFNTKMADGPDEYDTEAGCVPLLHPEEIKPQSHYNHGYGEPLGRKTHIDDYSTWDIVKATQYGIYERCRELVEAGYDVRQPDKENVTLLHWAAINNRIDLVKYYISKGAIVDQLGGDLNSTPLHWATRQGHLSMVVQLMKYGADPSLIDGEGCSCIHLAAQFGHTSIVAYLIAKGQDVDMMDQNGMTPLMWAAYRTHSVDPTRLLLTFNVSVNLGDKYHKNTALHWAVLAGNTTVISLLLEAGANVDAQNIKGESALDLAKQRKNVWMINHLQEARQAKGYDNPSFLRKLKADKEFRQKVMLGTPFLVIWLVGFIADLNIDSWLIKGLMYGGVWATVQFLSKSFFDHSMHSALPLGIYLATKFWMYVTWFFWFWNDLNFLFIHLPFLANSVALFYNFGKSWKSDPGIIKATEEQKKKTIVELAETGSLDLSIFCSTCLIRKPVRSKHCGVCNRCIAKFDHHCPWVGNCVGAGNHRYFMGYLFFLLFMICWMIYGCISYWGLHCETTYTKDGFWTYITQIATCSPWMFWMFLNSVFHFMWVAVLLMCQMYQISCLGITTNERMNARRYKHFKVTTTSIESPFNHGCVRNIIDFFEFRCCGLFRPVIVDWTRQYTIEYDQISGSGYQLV
Chain of UniProt Q9UBW7 (Q9UBW7 whole entry, looked up): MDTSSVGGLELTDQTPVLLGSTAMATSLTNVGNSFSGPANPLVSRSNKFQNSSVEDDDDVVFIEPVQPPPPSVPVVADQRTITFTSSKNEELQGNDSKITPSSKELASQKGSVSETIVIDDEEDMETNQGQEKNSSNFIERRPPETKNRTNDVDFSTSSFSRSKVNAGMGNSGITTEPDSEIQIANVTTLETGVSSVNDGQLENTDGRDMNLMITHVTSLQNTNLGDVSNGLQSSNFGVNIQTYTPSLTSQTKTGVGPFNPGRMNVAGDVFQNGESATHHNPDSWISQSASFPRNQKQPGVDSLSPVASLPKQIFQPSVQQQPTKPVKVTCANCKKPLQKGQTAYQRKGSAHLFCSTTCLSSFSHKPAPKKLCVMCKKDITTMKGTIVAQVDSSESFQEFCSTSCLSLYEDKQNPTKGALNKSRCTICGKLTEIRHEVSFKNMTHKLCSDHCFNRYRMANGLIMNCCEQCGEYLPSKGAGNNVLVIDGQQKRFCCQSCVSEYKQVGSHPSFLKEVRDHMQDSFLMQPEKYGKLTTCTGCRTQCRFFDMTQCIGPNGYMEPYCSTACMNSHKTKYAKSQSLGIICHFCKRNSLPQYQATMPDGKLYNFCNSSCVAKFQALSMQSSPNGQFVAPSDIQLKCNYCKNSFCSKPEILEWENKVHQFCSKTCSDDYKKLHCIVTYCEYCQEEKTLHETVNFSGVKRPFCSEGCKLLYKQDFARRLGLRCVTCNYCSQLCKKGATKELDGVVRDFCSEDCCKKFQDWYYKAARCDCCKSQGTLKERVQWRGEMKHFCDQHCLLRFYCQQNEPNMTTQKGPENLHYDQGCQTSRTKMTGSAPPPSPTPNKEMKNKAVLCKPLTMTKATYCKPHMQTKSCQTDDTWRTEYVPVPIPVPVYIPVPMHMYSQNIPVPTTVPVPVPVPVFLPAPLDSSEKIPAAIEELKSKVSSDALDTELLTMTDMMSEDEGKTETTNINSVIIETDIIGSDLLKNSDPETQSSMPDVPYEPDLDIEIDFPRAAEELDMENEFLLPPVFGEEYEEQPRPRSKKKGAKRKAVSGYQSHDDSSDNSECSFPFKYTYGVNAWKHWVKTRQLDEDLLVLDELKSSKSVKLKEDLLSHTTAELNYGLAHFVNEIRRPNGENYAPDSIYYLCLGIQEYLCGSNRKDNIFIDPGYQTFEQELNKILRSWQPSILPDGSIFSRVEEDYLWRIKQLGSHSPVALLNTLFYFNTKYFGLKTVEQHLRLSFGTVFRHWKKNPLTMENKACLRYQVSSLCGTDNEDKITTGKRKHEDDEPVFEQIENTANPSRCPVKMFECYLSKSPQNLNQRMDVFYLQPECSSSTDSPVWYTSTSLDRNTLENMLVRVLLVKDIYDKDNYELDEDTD
Chain of UniProt Q86T24 (Q86T24 whole entry, looked up): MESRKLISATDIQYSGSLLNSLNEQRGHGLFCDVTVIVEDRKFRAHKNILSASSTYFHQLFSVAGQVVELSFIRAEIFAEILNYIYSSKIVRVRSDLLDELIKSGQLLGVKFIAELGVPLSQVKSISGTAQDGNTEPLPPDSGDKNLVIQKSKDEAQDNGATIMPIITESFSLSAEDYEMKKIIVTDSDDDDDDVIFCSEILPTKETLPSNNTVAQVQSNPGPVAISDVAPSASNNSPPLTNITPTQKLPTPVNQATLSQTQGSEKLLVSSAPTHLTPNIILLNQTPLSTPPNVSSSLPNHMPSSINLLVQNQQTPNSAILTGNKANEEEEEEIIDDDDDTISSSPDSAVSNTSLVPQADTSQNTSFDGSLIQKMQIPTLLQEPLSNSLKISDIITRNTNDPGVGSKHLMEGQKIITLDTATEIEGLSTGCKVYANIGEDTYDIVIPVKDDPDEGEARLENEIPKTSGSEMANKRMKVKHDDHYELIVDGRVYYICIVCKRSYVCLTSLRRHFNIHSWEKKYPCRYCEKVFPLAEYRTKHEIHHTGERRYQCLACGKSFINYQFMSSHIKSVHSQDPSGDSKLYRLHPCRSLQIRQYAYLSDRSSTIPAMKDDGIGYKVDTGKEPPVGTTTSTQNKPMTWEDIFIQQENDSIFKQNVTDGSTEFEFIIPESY
Chain of UniProt P27348 (P27348 whole entry, looked up): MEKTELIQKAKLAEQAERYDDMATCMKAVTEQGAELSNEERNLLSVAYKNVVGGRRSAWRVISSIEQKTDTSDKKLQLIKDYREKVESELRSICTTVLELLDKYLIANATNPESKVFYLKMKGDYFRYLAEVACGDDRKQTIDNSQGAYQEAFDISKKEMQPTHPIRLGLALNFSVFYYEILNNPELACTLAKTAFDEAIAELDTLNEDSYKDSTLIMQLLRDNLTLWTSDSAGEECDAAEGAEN
Chain of UniProt Q9UL40 (Q9UL40 whole entry, looked up): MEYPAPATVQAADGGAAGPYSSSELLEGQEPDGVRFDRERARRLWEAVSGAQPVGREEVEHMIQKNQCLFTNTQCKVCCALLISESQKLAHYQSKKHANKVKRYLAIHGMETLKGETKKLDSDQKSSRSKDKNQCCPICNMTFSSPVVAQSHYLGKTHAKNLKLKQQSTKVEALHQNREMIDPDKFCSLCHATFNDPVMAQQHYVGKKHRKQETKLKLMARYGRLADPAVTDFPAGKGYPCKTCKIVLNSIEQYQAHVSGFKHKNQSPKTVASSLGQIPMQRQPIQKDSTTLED
Chain of UniProt O75362 (O75362 whole entry, looked up): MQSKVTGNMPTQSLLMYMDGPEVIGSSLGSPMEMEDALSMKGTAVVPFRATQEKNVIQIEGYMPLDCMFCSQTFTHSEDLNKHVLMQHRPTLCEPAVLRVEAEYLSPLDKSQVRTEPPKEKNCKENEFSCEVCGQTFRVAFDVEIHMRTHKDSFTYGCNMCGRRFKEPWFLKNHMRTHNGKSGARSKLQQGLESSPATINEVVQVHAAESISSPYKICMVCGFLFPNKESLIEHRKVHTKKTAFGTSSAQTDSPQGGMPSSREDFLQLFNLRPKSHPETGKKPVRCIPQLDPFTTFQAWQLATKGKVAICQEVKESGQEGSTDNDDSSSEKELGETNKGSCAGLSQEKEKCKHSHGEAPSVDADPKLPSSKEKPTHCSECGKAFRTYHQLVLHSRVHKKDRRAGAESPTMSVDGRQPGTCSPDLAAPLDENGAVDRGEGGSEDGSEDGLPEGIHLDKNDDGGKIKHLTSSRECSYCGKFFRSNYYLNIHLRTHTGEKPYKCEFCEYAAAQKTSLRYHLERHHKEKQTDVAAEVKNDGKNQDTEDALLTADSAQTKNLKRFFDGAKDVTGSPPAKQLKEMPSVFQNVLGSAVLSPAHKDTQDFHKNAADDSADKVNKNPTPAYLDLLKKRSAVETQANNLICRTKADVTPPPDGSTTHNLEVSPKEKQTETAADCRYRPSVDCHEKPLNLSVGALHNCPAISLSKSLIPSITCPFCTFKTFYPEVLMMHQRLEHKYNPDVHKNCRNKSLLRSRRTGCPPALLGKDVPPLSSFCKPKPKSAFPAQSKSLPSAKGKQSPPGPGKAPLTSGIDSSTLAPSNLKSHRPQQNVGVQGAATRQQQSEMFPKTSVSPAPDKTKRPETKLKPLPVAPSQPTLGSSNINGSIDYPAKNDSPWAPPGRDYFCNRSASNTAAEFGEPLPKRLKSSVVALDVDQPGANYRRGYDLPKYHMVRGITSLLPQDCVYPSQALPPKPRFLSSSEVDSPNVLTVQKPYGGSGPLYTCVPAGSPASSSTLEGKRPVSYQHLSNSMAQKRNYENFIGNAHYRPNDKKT

| Target | log2 fold change [1] | log2 fold change [2] | log2 fold change [3] | log2 fold change [4] | log2 fold change [5] | log2 fold change [6] | log2 fold change [7] | log2 fold change [8] | log2 fold change [9] | log2 fold change [10] | log2 fold change [11] | log2 fold change [12] | log2 fold change [13] | log2 fold change [14] | log2 fold change [15] | log2 fold change [16] | log2 fold change [17] | log2 fold change [18] | log2 fold change [19] | log2 fold change [20] |
| --- | --- | --- | --- | --- | --- | --- | --- | --- | --- | --- | --- | --- | --- | --- | --- | --- | --- | --- | --- | --- |
| UQCRC2 (UniProt P22695) | -0.04 | -0.008 | 0.019 | -0.011 | 0.001 | -0.004 | -0.025 | -0.027 | -0.05 | -0.007 | 0.034 | -0.028 | 0 | 0.004 | -0.043 | 0.007 | -0.011 | 0.02 | -0.008 | 0.011 |
| ZNF217 (UniProt O75362) | -0.02 | 0.059 | -0.025 | -0.045 | -0.011 | -0.009 | 0.044 | 0.004 | 0.037 | 0.052 | 0.06 | 0.026 | 0.001 | 0.054 | -0.057 | -0.179 | -0.086 | 0.014 | 0.021 | -0.075 |
| WDR6 (UniProt Q9NNW5) | -0.023 | -0.03 | -0.049 | -0.05 | -0.005 | -0.007 | -0.013 | -0.007 | -0.022 | 0.024 | -0.017 | 0.002 | -0.018 | -0.003 | 0.026 | -0.075 | 0.036 | 0.033 | 0.006 | -0.032 |
| ZMYM2 (UniProt Q9UBW7) | 0.028 | -0.147 | -0.079 | 0.098 | 0.028 | -0.329 | 0.046 | 0.041 | -0.024 | -0.084 | -0.04 | 0.001 | -0.023 | -0.007 | 0.035 | -0.082 | 0.08 | 0.056 | 0.099 | -0.033 |
| YWHAQ (UniProt P27348) | 0.001 | 0.038 | 0.07 | 0.466 (active) | -0.012 | -0.089 | -0.024 | -0.043 | -0.043 | -0.095 | -0.008 | -0.005 | 0.04 | 0.037 | 0.011 | 0.095 | 0.019 | -0.023 | -0.035 | 0.014 |
| ZBTB33 (UniProt Q86T24) | 0.047 | 0.149 | -0.111 | -0.165 | -0.041 | 0.028 | 0.048 | 0.022 | 0.046 | 0.048 | -0.009 | 0.084 | -0.06 | -0.052 | 0.029 | -0.08 | -0.083 | 0.133 | 0 | -0.035 |
| ZNF346 (UniProt Q9UL40) | 0.01 | -0.008 | 0.009 | -0.01 | -0.009 | -0.026 | 0.005 | 0.02 | -0.043 | -0.072 | -0.005 | 0.02 | -0.099 | 0.021 | 0.014 | -0.014 | 0.015 | 0.005 | 0.011 | 0.01 |
| VANGL1 (UniProt Q8TAA9) | 0.047 | -0.071 | 0.031 | 0.07 | 0.099 | 0.004 | 0.016 | -0.043 | 0.016 | 0.084 | -0.086 | -0.067 | -0.019 | 0.079 | -0.036 | 0.014 | 0.042 | 0.009 | 0.121 | 0.034 |
| ZDHHC18 (UniProt Q9NUE0) | 0.029 | 0.078 | -0.023 | -0.017 | 0.013 | -0.149 | -0.061 | 0.054 | -0.068 | -0.11 | 0.067 | -0.329 | 0.176 | -0.047 | -0.158 | -0.008 | 0.177 | 0.008 | 0.059 | 0.067 |
| ZHX1 (UniProt Q9UKY1) | 0.014 | 0.003 | 0.018 | -0.57 (active) | 0.038 | 0.475 (active) | -0.09 | -0.013 | -0.08 | 0.431 (active) | 0.011 | -0.012 | 0 | 0.06 | -0.096 | -0.035 | 0.007 | 0.039 | -0.047 | -0.011 |
| ZC3H11A (UniProt O75152) | -0.09 | -0.046 | -0.071 | 0.222 | 0.013 | -0.12 | 0.016 | 0.013 | -0.113 | -0.134 | -0.021 | -0.006 | -0.021 | 0.041 | -0.022 | -0.094 | -0.007 | 0 | 0.004 | 0.035 |
| VPS13C (UniProt Q709C8) | -0.008 | 0.023 | 0.003 | -0.065 | 0.021 | -0.055 | 0.052 | -0.006 | -0.054 | 0.213 | 0.138 | 0.043 | -0.011 | -0.069 | -0.039 | -0.034 | -0.177 | -0.009 | -0.028 | -0.05 |
| VARS (UniProt P26640) | -0.017 | -0.027 | -0.068 | -0.004 | 0.002 | -0.092 | -0.021 | 0.022 | -0.012 | 0.029 | -0.012 | -0.004 | -0.072 | 0 | 0.06 | -0.021 | 0.012 | 0.045 | 0.001 | -0.028 |
| YEATS4 (UniProt O95619) | 0.023 | 0.026 | 0.02 | 0.609 (active) | -0.015 | -0.126 | -0.006 | 0.064 | -0.033 | -0.083 | 0.1 | 0.154 | 0.11 | -0.196 | 0.035 | -0.038 | 0.071 | -0.011 | 0.018 | 0.044 |
| ZNF281 (UniProt Q9Y2X9) | – | – | 0.003 | – | 0.029 | – | – | 0.02 | – | – | – | – | -0.041 | – | 0.031 | 0.151 | – | -0.028 | – | 0.02 |
| WEE1 (UniProt P30291) | -0.034 | -0.047 | -0.141 | – | 0.033 | – | 0.011 | 0.183 | 0.068 | – | -0.002 | 0.001 | 0.397 (active) | -0.033 | -0.002 | -0.069 | -0.007 | 0.223 | -0.106 | -0.044 |
| ZDHHC17 (UniProt Q8IUH5) | 0.042 | – | 0.098 | -0.778 (active) | -0.301 | 0.037 | -0.025 | 0.11 | – | 0.17 | -0.164 | 0.039 | -0.096 | -0.115 | -0.028 | 0.045 | 0.118 | -0.118 | -0.047 | – |
